This is part of a sample that, as a whole, favours compounds with a hit. Of some 79,000 tested, about 15% had one in any assay. A number with no mark means an inactive call. Calls of active or inactive are those of the source. Rule as the data show it: active = growth inhibition above about 70%; inactive = the rest.

The record followed here is PubChem BioAssay (NCI).

The nature of test [1]: NCI Yeast Anticancer Drug Screen. Data for the rad50 strain (AID 155).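 Also: 0% = growth of vehicle-only cultures of the same strain.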 Conditions: S. cerevisiae rad50 strain growth inhibition, hits give high values. In outline: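 DNA repair mutant yeast, compound exposure, growth read-out; inhibition is taken relative to vehicle.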
Test [2] can be described thus: NCI Yeast Anticancer Drug Screen. Data for the mec2-1 strain (AID 157). Conditions: S. cerevisiae mec2-1 strain, hits give high values. In short, it runs like this:
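Strain: mec2-1 (DNA repair/cell cycle alteration). Compound exposure, then growth measured; inhibition expressed relative to vehicle.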

Test [3] can be described thus: NCI Yeast Anticancer Drug Screen. Data for the sgs1 mgt1 strain (AID 161).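 Also: 0% = growth of cultures given vehicle only.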 To be noted: S. cerevisiae sgs1 mgt1 strain, hits give high values. In outline:
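Test agents were incubated with a DNA-repair-mutant yeast strain. Growth was then read and compared against vehicle-treated controls.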

A short description of test [4]: NCI Yeast Anticancer Drug Screen. Data for the cln2 rad14 strain (AID 165).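 Also: 0% = growth equal to vehicle treated cultures.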 Conditions: S. cerevisiae cln2 rad14 strain, hits give high values. In short, it runs like this: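 Compounds are applied to the cln2 rad14 yeast strain, and growth is then compared with that of vehicle-treated cultures to give inhibition.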
Test [5] can be described thus: NCI Yeast Anticancer Drug Screen. Data for the bub3 strain (AID 167). To be noted: S. cerevisiae bub3 mutant strain, hits give high values. In short, it runs like this: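 In this screen, a yeast mutant lacking normal mitotic checkpoint function is challenged with compound. Relative growth versus vehicle gives the inhibition value.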
Test [6] in a line: NCI Yeast Anticancer Drug Screen. Data for the mlh1 rad18 strain (AID 175). To be noted: S. cerevisiae mlh1 rad18 strain growth inhibition, hits give high values. In short, it runs like this: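 Read-out is yeast growth inhibition, calculated against vehicle-only controls. The compound was applied to a strain engineered with DNA damage repair alterations.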
Where [7] appears, read: at 5.0 µM (retest, dose inferred, filed as 0.5).
The mark [8] stands for this setting: at 50.0 µM (retest, dose inferred, filed as 5.0).

`Cc1nc([N+](=O)[O-])c(Sc2nncc(-c3ccccc3)n2)n1C`: the growth inhibition in test [1] (setting [7]) is 8%; in test [1] (setting [8]) it was 34%; in test [1] (at 50.0 µM) it was 97.3% (active); in test [2] (setting [7]), 4%; in test [2] (setting [8]), 38%; in test [2] (at 50.0 µM) it was 97.5% (active). In addition, the growth inhibition in test [3] (setting [7]) was 7%; in test [3] (setting [8]) it was 28%; in test [3] (at 50.0 µM) it was 95% (active); in test [4] (setting [7]), -5%; in test [4] (setting [8]), 9%; in test [4] (at 50.0 µM) it was 93% (active). Also, the growth inhibition in test [5] (setting [7]) was 1%; in test [5] (setting [8]), 21%; in test [5] (at 50.0 µM), 97.6% (active); in test [6] (setting [7]), 8%; in test [6] (setting [8]), 43%; in test [6] (at 50.0 µM), 97.5% (active).
Consider `CC(C)(C)c1ccc(O)c(-c2ccccc2)c1`, for which the growth inhibition in test [1] (setting [7]) is -3%; in test [1] (setting [8]), 97% (active); in test [1] (at 50.0 µM) it was 99.2% (active); in test [2] (setting [7]), -6%; in test [2] (setting [8]), 98% (active); in test [2] (at 50.0 µM), 99.7% (active). The growth inhibition in test [3] (setting [7]) is -2%; in test [3] (setting [8]), 98% (active); in test [3] (at 50.0 µM), 99.5% (active); in test [4] (setting [7]) it was -8%; in test [4] (setting [8]), 98% (active); in test [4] (at 50.0 µM), 97.2% (active). Also, the growth inhibition in test [5] (setting [7]) is 2%; in test [5] (setting [8]) it was 97% (active); in test [5] (at 50.0 µM) it was 99.2% (active); in test [6] (setting [7]), -4%; in test [6] (setting [8]), 98% (active); in test [6] (at 50.0 µM), 66.5%.
Turning to `CCCCCCCCCCCCN1C(C)=CS/C1=C\C=C\c1scc(C)[n+]1CCCCCCCCCCCC`, the growth inhibition in test [1] (setting [7]) is 9%; in test [1] (setting [8]), 94% (active); in test [1] (at 50.0 µM), 88% (active); in test [2] (setting [7]), -4%; in test [2] (setting [8]), 97% (active); in test [2] (at 50.0 µM) it was 89.2% (active). In addition, the growth inhibition in test [3] (setting [7]) was 18%; in test [3] (setting [8]), 96% (active); in test [3] (at 50.0 µM), 84.7% (active); in test [4] (setting [7]), 4%; in test [4] (setting [8]) it was 91% (active); in test [4] (at 50.0 µM) it was 85% (active). Moreover, the growth inhibition is 23% in test [5] (setting [7]); 95% (active) in test [5] (setting [8]); 85% (active) in test [5] (at 50.0 µM); 1% in test [6] (setting [7]); 93% (active) in test [6] (setting [8]); 83% (active) in test [6] (at 50.0 µM).
In the case of `Nc1nc(N)c2cc(Sc3cccc(C(F)(F)F)c3)ccc2n1`, the growth inhibition in test [1] (setting [7]) is 21%; in test [1] (setting [8]), 77% (active); in test [1] (at 50.0 µM), 68.5%; in test [2] (setting [7]) it was 18%; in test [2] (setting [8]), 75% (active); in test [2] (at 50.0 µM), 53%. Further, the growth inhibition in test [3] (setting [7]) was 15%; in test [3] (setting [8]), 97% (active); in test [3] (at 50.0 µM) it was 79.1% (active); in test [4] (setting [7]) it was 22%; in test [4] (setting [8]) it was 26%; in test [4] (at 50.0 µM) it was 87.7% (active). In addition, the growth inhibition is 17% in test [5] (setting [7]); 74% (active) in test [5] (setting [8]); 23.9% in test [5] (at 50.0 µM); 22% in test [6] (setting [7]); 93% (active) in test [6] (setting [8]); 88.8% (active) in test [6] (at 50.0 µM).
With `Cc1cc2nc(CC(=O)c3ccncc3)c(=O)[nH]c2cc1C`, the growth inhibition in test [1] (setting [7]) is -28%; in test [1] (setting [8]) it was 9%; in test [1] (at 50.0 µM) it was 6.65%; in test [2] (setting [7]) it was 8%; in test [2] (setting [8]), -11%; in test [2] (at 50.0 µM), 11.7%. For the same compound, the growth inhibition in test [3] (setting [7]) was 1%; in test [3] (setting [8]), 17%; in test [3] (at 50.0 µM) it was 21.6%; in test [4] (setting [7]), -9%; in test [4] (setting [8]), 33%; in test [4] (at 50.0 µM) it was 30.1%. Besides, the growth inhibition was -5% in test [5] (setting [7]); 24% in test [5] (setting [8]); 7.45% in test [5] (at 50.0 µM); -18% in test [6] (setting [7]); 21% in test [6] (setting [8]); 73.1% (active) in test [6] (at 50.0 µM).
`CC1(C)CCCC2=C1C(=O)N(SC(Cl)(Cl)Cl)C2=O`: the growth inhibition is 98% (active) in test [1] (setting [7]); 99% (active) in test [1] (setting [8]); 90.3% (active) in test [1] (at 50.0 µM); 99% (active) in test [2] (setting [7]); 99% (active) in test [2] (setting [8]); 93.1% (active) in test [2] (at 50.0 µM). The growth inhibition in test [3] (setting [7]) was 100% (active); in test [3] (setting [8]), 99% (active); in test [3] (at 50.0 µM), 90.5% (active); in test [4] (setting [7]) it was 99% (active); in test [4] (setting [8]), 99% (active); in test [4] (at 50.0 µM), 91.3% (active). In addition, the growth inhibition in test [5] (setting [7]) was 100% (active); in test [5] (setting [8]), 99% (active); in test [5] (at 50.0 µM), 89.9% (active); in test [6] (setting [7]), 98% (active); in test [6] (setting [8]), 99% (active); in test [6] (at 50.0 µM), 90.1% (active).
For the compound `CC(O)C(O)C(O)C(O)C(O)C(=O)NNc1ccccc1` (stereo not given), the growth inhibition is 9% in test [1] (setting [7]); 75% (active) in test [1] (setting [8]); 44% in test [1] (at 50.0 µM); -1% in test [2] (setting [7]); 37% in test [2] (setting [8]); 52.6% in test [2] (at 50.0 µM). Further, the growth inhibition is 7% in test [3] (setting [7]); 40% in test [3] (setting [8]); 63.2% in test [3] (at 50.0 µM); 10% in test [4] (setting [7]); 71% (active) in test [4] (setting [8]); 13.5% in test [4] (at 50.0 µM). Also, the growth inhibition in test [5] (setting [7]) is 29%; in test [5] (setting [8]), 91% (active); in test [5] (at 50.0 µM), 75.6% (active); in test [6] (setting [7]), 26%; in test [6] (setting [8]), 85% (active); in test [6] (at 50.0 µM), 83.2% (active).
In the case of `COc1ccc(C(Cn2ccnc2)Sc2ccc(Cl)c(Cl)c2)cc1` (stereo not given), the growth inhibition is 74% (active) in test [1] (setting [7]); 97% (active) in test [1] (setting [8]); 92.9% (active) in test [1] (at 50.0 µM); 60% in test [2] (setting [7]); 97% (active) in test [2] (setting [8]); 93.8% (active) in test [2] (at 50.0 µM). In addition, the growth inhibition was 72% (active) in test [3] (setting [7]); 97% (active) in test [3] (setting [8]); 88.7% (active) in test [3] (at 50.0 µM); 47% in test [4] (setting [7]); 86% (active) in test [4] (setting [8]); 90.7% (active) in test [4] (at 50.0 µM). Also, the growth inhibition in test [5] (setting [7]) is 76% (active); in test [5] (setting [8]), 98% (active); in test [5] (at 50.0 µM), 86.5% (active); in test [6] (setting [7]), 81% (active); in test [6] (setting [8]), 96% (active); in test [6] (at 50.0 µM) it was 91.3% (active).
As for `CN1CCC(c2ccccc2)(c2ccccc2)C(=O)C1`, the growth inhibition in test [1] (setting [7]) is 11%; in test [1] (setting [8]), 95% (active); in test [1] (at 50.0 µM), 95.2% (active); in test [2] (setting [7]), -5%; in test [2] (setting [8]) it was 83% (active); in test [2] (at 50.0 µM) it was 94% (active). Moreover, the growth inhibition is 21% in test [3] (setting [7]); 95% (active) in test [3] (setting [8]); 93.8% (active) in test [3] (at 50.0 µM); 15% in test [4] (setting [7]); 69% in test [4] (setting [8]); 74.3% (active) in test [4] (at 50.0 µM). In addition, the growth inhibition in test [5] (setting [7]) is 34%; in test [5] (setting [8]), 96% (active); in test [5] (at 50.0 µM), 89.2% (active); in test [6] (setting [7]), 47%; in test [6] (setting [8]), 95% (active); in test [6] (at 50.0 µM) it was 94.5% (active).
For the compound `Oc1ccc(Cl)cc1Cc1cc(Cl)ccc1O`, the growth inhibition was -1% in test [1] (setting [7]); 99% (active) in test [1] (setting [8]); 3.65% in test [1] (at 50.0 µM); -3% in test [2] (setting [7]); 99% (active) in test [2] (setting [8]); 10.3% in test [2] (at 50.0 µM). Moreover, the growth inhibition in test [3] (setting [7]) was 0%; in test [3] (setting [8]), 99% (active); in test [3] (at 50.0 µM), -2.55%; in test [4] (setting [7]), -16%; in test [4] (setting [8]) it was 99% (active); in test [4] (at 50.0 µM), 24.6%. In addition, the growth inhibition in test [5] (setting [7]) is -3%; in test [5] (setting [8]), 99% (active); in test [5] (at 50.0 µM), 16.6%; in test [6] (setting [7]), -5%; in test [6] (setting [8]), 99% (active); in test [6] (at 50.0 µM) it was -7.85%.
